# In PubChem BioAssay AID493248 (Broad Institute, 2011):
# Out of some 2,300 compounds screened, about 1,400 (61%) were called active. Another 7% or so got no clear call; they are omitted. No rule for the calls is given here. So high a share suggests a set chosen from earlier hits. These entries were drawn from the full list. Results with a measured potency or affinity are listed apart.
# Biological target: FAD-linked sulfhydryl oxidase ALR (Homo sapiens) (UniProt P55789)
# Assay: inhibitors of human ALR sulfhydryl oxidase, dose response, biochemical, H2O2 detection, luminescence, cherry-pick (AID 493248)
# Settings: purified ALR, DTT oxidation, H2O2 HRP-luminol luminescence; at 10 µM (top of the series)
# Sequence of FAD-linked sulfhydryl oxidase ALR (Homo sapiens) (P55789 whole entry, looked up): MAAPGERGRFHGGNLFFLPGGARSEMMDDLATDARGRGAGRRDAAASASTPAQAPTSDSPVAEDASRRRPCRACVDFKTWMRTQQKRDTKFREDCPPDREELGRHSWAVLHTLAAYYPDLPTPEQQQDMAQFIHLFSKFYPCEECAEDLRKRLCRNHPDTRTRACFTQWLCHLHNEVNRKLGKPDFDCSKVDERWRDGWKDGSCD
row,SMILES,"activity change, negative = inhibition [%]"
1,Cc1ccccc1NC(=O)CNc1ccccc1N1CCCCC1,-89.6
2,COc1ccc(S(=O)(=O)N2CCC(C(=O)Nc3ccccc3N3CCCC3)CC2)cc1OC,-28.9
3,COC(=O)c1c(NC(=O)CN2CCN(Cc3ccc4c(c3)OCO4)CC2)sc(C)c1C,-8.94
4,O=C(Nc1ccccc1N1CCCC1)c1cccc(F)c1,-3.33
5,c1ccc2c(c1)CSc1ccccc1N2,-6.27
6,CC1CN(C(=O)Nc2ccc3snnc3c2)c2ccccc21 (stereo unspecified),-13.6
7,CCCCCC(=O)N/N=C/c1ccc(N(C)C)cc1,-20.3
8,CN(C)c1ccc(/C=N/NC(=O)c2sccc2-n2cccc2)cc1,-99
9,O=C(CNC(=O)c1ccccc1Br)N/N=C/c1ccc(O)cc1,-106
10,CN(C)c1ccc(C=Nc2cnn(C)c2C(N)=O)cc1,-35.9
11,CCn1c(NC(=O)c2ccc(C)cc2)c2ccccc2nc1=O,-48.8
12,O=Cc1c(Sc2ccccc2)nc2ccccn2c1=O,-18.4
13,O=C1Oc2ccccc2C(=O)/C1=C\N1CCN(c2ccccc2)CC1,-15.7
14,COc1ccc(OC)c(S(=O)(=O)Nc2cccc3c(O)cccc23)c1,31.7
15,Cc1ccc(S(=O)(=O)Nc2c(O)ccc3ccccc23)cc1,13.8
16,COc1ccc(C=O)cc1CSc1ccccn1,-11.6
17,COc1c(OC)c(O)c2c(=O)cc(-c3c(O)cccc3O)oc2c1OC,162
18,Cc1nc(-c2ccc([N+](=O)[O-])cc2)c(-c2ccccc2)o1,29.9
19,O=C(CC1C(=O)Nc2ccccc2N1CC(=O)N1CCCC1)Nc1ccc(Br)cc1 (stereo unspecified),-30
20,CCN(CC)c1ccc2oc(=O)c(C)nc2c1,88.3
21,O=C(c1cc(C(=O)c2ccco2)cc(C(=O)c2ccco2)c1)c1ccco1,-7.08

row,SMILES,"activity change, negative = inhibition [%]"
1,O=C(CCNc1cccc(Cl)c1)c1ccco1,-4.82
2,COc1cc(NCCC(=O)c2cccs2)c(OC)cc1Cl,-89.7
3,c1ccc2c3c([nH]c2c1)-c1[nH]ncc1CC3,-82.4
4,NC(=O)NC1CCCc2c1[nH]c1ccc(Cl)cc21 (stereo unspecified),-12.4
5,COc1ccc(-c2csc(NC(=O)[C@H](C)N3C(=O)C4CC=CCC4C3=O)n2)cc1OC (stereo partly specified),-58.5
6,COc1cc(/C=C2\SC(=Nc3ccccc3OC)NC2=O)ccc1O,-53.3
7,O=C(c1cccc(Cl)c1)C1CCCN(Cc2ccc(N3CCNC3=O)cc2)C1 (stereo unspecified),-1.51
8,CCC(=O)N1CCN=C1SCc1cccc(F)c1,-25.9
9,O=C(CN1C(=O)CSC1=O)N1CCCC(Nc2ccc(F)cc2)C1 (stereo unspecified),-78.4
10,Cc1nc(N2CCN(C)CC2)c2cc(-c3ccccc3)sc2n1,-4.2
11,COc1cc(C(=O)O)c2c(c1C)OC(=O)c1c(C)cc(O)c(C=O)c1O2,-39.1
12,CNC(=O)c1csc(-c2ccc(C)cc2)n1,146
13,Cc1cccc(NCc2ccc(N(C)C)cc2)n1,-5.45
14,CCNc1nc(NCC)nc(N(C)N)n1,-22.3
15,COc1ccc(O)c(CNc2ccccc2F)c1,-6.08
16,CC(C)n1c(NCc2cccs2)nc2ccccc21,-4.15
17,CC(=O)Nc1ccc(-c2csc(NNC(=O)c3ccccc3)n2)cc1,7.25
18,CC(=O)Nc1ccc(NCc2ccc(C)s2)cc1,-11.5
19,O=C(CN1C(=O)S/C(=C\C=C\c2ccccc2)C1=O)Nc1ccccc1C(=O)O,-58
20,COc1cc(C(=O)N/N=C/c2cccc(Oc3ccccc3)c2)ccc1O,-2.05
21,CCN(CC)S(=O)(=O)c1ccc(C(=O)Nc2nnc(CSC)o2)cc1,-25.7

row,SMILES,"activity change, negative = inhibition [%]"
1,Cc1[nH]n(C(N)=S)c(=O)c1N=Nc1cccc([N+](=O)[O-])c1C,-50.5
2,Cc1cc(C(=O)Nc2sc3c(c2C#N)CCCC3)no1,-53.9
3,Cc1cc(C(=O)Nc2nc3c(s2)CCCC3)no1,-50.2
4,O=C(NCc1n[nH]c(=S)n1-c1ccc(Cl)c(Cl)c1)c1ccc(S(=O)(=O)N2CCCCC2)cc1,15
5,COc1ccc(C(=O)c2ccc(N(C)C)cc2)c(OC)c1,-4.89
6,CC(C)C(=O)n1nc(-c2cccnc2)nc1NCc1cccs1,-25.7
7,C(=C\c1nc2ccccc2[nH]1)/c1ccccc1,-1.44
8,O=c1[nH]ccc2c(O)cccc12,-103
9,Nc1ccc2nc[nH]c2c1,-12.8
10,CC(C)Cc1nc2ccc(N)cc2[nH]1,-1.73
11,Nc1ccc(-c2nc3ccc([N+](=O)[O-])cc3[nH]2)cc1,31
12,COc1ccc(N=C2C(=O)N3CCCc4cccc2c43)cc1,-15.6
13,O=C(NCCc1ccccc1)C1CCCN(S(=O)(=O)c2cnc[nH]2)C1 (stereo unspecified),6.71
14,Cc1ccc(S(=O)(=O)N2CCCC(C(=O)O)C2)s1 (stereo unspecified),5.85
15,O=C(NCc1ccccc1Cl)C1CCCN(S(=O)(=O)c2cnc[nH]2)C1 (stereo unspecified),20
16,COc1cc(NC(=O)C2CCCN(S(=O)(=O)c3cnc[nH]3)C2)cc(OC)c1 (stereo unspecified),-31
17,N#Cc1c(N)c(C(=O)c2ccccc2)n2c1CCC2,-45.9
18,N#Cc1c2n(c3c(=O)n(Cc4ccccc4)cnc13)CCCC2,18
19,COc1ccc(C(=O)NCCNc2nc3ccc(C)cc3cc2C#N)cc1OC,3.56
